Data as given in PubChem BioAssay.
For some assays here: Results with a measured potency or affinity are listed apart. Calls of active or inactive are those of the source. No rule for the calls is given here.

biological target: Plasmodium falciparum protein kinase 6 (PK6, PF3D7_1337100) (UniProt Q8IDW1); test: PfPK6 kinase inhibitors, biochemical, TCAMS library (AID 1159586); conditions: recombinant PfPK6, Kinase-Glo ATP depletion luminescence
Sequence (Q8IDW1 1-305): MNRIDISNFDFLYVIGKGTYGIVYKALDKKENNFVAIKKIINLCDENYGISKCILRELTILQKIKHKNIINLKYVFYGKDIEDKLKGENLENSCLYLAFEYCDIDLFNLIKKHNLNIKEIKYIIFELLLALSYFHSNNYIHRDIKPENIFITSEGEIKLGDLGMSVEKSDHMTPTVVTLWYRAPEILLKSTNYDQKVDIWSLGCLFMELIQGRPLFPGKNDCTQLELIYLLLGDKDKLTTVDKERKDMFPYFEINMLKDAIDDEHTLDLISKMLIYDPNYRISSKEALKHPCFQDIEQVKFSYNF

outcome, inactive:
CCCCOc1ccc(CNCCCCCCNCc2ccc(OCCCC)c3ccccc23)c2ccccc12
O=C(Nc1ccc(-c2nc3ccccc3[nH]2)cc1)c1cccc(S(=O)(=O)N2CCOCC2)c1
COc1ccc(NC(=O)[C@H](CC(C)C)Nc2cc(C)nc(NCCc3cccs3)n2)cc1
O=C(NCCCCCCNCc1ccc(-c2ccccc2)cc1)Nc1ccc(Cl)c(Cl)c1
O=C(Nc1ccc(-c2ccccc2)cc1)Nc1cccc(Cn2nc(Cl)c(N3CCNCC3)cc2=O)c1
COc1cccc(C2CCN(CCN3CCC(NC(=O)c4ccc(-c5ccc(Cl)cc5)cc4)CC3)CC2)c1
COc1ccc2nc(-c3cccc(C)n3)nc(Nc3ccncc3)c2c1
Cc1nc2c(c(C)nn2C(C)(C)C)c(C)c1CCC(=O)Nc1ccc(CN2CCCC2)cc1
CCCSc1nc2c(c(=O)n1Cc1ccco1)C1(CCCCC1)Cc1ccccc1-2
CN(C)CCOc1cc(NC(=O)Nc2ccc3c(c2)CCCC3=O)ccc1I
Nc1c2ccccc2nc2ccc(-c3ccccc3)cc12
CN1CCC(NCc2ccc(-c3cccc(S(=O)(=O)NCCc4ccccn4)c3)cc2)CC1
Cc1ccc2sc(N(CCCn3ccnc3)C(=O)c3ccco3)nc2c1C
Cc1ccc(-c2cc3nc4c(c(NCCCn5ccnc5)n3n2)CCC4)cc1
O=S(=O)(c1ccccc1)C1CC1
CCCCCCc1ncc(-c2cc3cc(O)c(-c4ccccc4)cc3oc2=O)s1
Cc1cc(N[C@@H](Cc2ccccc2)C(=O)NCCc2ccccc2)nc(NCCc2cccs2)n1
COc1ccc(Nc2nccc(N3CCC(NC(=O)Nc4cccc(C(C)=O)c4)C3)n2)cc1 (stereo not given)
O=C(Nc1ccc(Cl)c(Cl)c1)C1CCC(=O)N1[C@@H](Cc1ccccc1)C(=O)NCCc1ccc(Cl)cc1 (stereo not given in full)
CC(C)(C)OC(=O)/C=C(\C(=O)OCc1ccc([N+](=O)[O-])cc1)c1csc(NC(c2ccccc2)(c2ccccc2)c2ccccc2)n1
COC(=O)c1sc(-c2ccc(Cl)cc2)cc1N(CCCN1CCC(N2CCCCC2)CC1)S(=O)(=O)c1ccc(C)cc1
CN1C(=C2SC(=Nc3ccc4ncccc4c3)N(Cc3ccccc3)C2=O)Sc2ccc(Cl)cc21
N#Cc1cccc(NC(=O)NC2CCN(CCCCCNC(=O)[C@@H]3C[C@H]3c3ccc(Cl)c(Cl)c3)CC2)c1
CC(C)(C)COc1ccc2c(N)n[nH]c2c1
COc1cc(NC2CCCC(NCc3cn(S(=O)(=O)c4ccccc4)c4ccccc34)C2)nc2ccccc12 (stereo not given)
CN(C)CCNC(=O)c1cc2c(-c3ccc(Cl)cc3)nn(C)c2s1
O=[N+]([O-])c1ccc(Oc2ccccc2CNCC2CCN(CC3CCCCC3)CC2)cc1
COc1cc2nc(NCCc3ccccc3)nc(N(C)Cc3ccccc3)c2cc1OC
COc1ccc2nc(C)cc(NN=Cc3ccc(Cl)cc3)c2c1
CN(C)CCOc1ccc(NC(=O)Nc2ccnc3c(Br)cccc23)cc1Cl
COc1cc(-c2nc(-c3ccccc3)c(-c3ccc(C(=O)c4ccc(F)cc4)cc3)[nH]2)cc(OC)c1O
O=C(/C=C/c1ccc(Cl)c(Cl)c1)NCCCCCN1CCC(c2[nH]nc(-c3ccccc3)c2Br)CC1
c1ccc(CN2CCN(c3cc(-c4cncc(-c5ccccc5)c4)nc(-c4ccccc4)n3)CC2)cc1
Cc1ccc(-n2cc(CNCCc3ncc(C)[nH]3)c(-c3ccc(F)cc3)n2)cc1
Cc1cc(C(=O)Nc2ccc(C)c(-c3nc(N(C(=O)c4ccc(F)c(C)c4)C4CCNCC4)nc4c3ccc(=O)n4-c3c(F)cccc3F)c2)ccc1F
CCC(O)(C#Cc1c(C)nc(N)nc1N)CC
COc1ccc(CC(=O)NC2CCN(c3ccnc4cc(Cl)ccc34)C2)cc1 (stereo not given)
O=C(Nc1ccc(Cl)cc1)N[C@H]1CCN(Cc2ccc(OCCCN3CCCCC3)cc2)C1
O=C(C=Cc1ccc(-c2nc3ccccc3[nH]2)cc1)NC1CCN(Cc2ccccc2)CC1
Nc1c2c(nc3ccc(C(=O)Nc4ccccc4)cc13)CCCC2

biological target: Protein kinase 7 (PK7), Plasmodium falciparum 3D7 (PF3D7_0213400) (UniProt Q7YTF7); test: inhibition of Plasmodium PK7 catalytic activity – biochemical, TCAMS antimalarial set, Kinase-Glo luminescence (AID 1159587); conditions: recombinant PfPK7, Kinase-Glo ATP depletion luminescence
Sequence (Q7YTF7 1-343): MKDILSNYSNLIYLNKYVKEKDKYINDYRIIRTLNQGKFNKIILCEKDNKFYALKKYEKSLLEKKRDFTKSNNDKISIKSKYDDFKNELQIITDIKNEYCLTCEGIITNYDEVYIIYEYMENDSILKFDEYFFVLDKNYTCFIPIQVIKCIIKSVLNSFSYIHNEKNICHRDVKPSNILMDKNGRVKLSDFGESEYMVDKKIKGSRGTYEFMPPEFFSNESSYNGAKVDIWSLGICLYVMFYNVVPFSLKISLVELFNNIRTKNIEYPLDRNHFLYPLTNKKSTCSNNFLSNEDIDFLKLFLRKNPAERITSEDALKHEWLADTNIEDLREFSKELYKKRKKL

outcome, inactive:
CCCCOc1ccc(CNCCCCCCNCc2ccc(OCCCC)c3ccccc23)c2ccccc12
O=C(Nc1ccc(-c2nc3ccccc3[nH]2)cc1)c1cccc(S(=O)(=O)N2CCOCC2)c1
COc1ccc(NC(=O)[C@H](CC(C)C)Nc2cc(C)nc(NCCc3cccs3)n2)cc1
O=C(NCCCCCCNCc1ccc(-c2ccccc2)cc1)Nc1ccc(Cl)c(Cl)c1
O=C(Nc1ccc(-c2ccccc2)cc1)Nc1cccc(Cn2nc(Cl)c(N3CCNCC3)cc2=O)c1
COc1cccc(C2CCN(CCN3CCC(NC(=O)c4ccc(-c5ccc(Cl)cc5)cc4)CC3)CC2)c1
COc1ccc2nc(-c3cccc(C)n3)nc(Nc3ccncc3)c2c1
Cc1nc2c(c(C)nn2C(C)(C)C)c(C)c1CCC(=O)Nc1ccc(CN2CCCC2)cc1
CCCSc1nc2c(c(=O)n1Cc1ccco1)C1(CCCCC1)Cc1ccccc1-2
CN(C)CCOc1cc(NC(=O)Nc2ccc3c(c2)CCCC3=O)ccc1I
Nc1c2ccccc2nc2ccc(-c3ccccc3)cc12
CN1CCC(NCc2ccc(-c3cccc(S(=O)(=O)NCCc4ccccn4)c3)cc2)CC1
Cc1ccc2sc(N(CCCn3ccnc3)C(=O)c3ccco3)nc2c1C
Cc1ccc(-c2cc3nc4c(c(NCCCn5ccnc5)n3n2)CCC4)cc1
O=S(=O)(c1ccccc1)C1CC1
CCCCCCc1ncc(-c2cc3cc(O)c(-c4ccccc4)cc3oc2=O)s1
Cc1cc(N[C@@H](Cc2ccccc2)C(=O)NCCc2ccccc2)nc(NCCc2cccs2)n1
COc1ccc(Nc2nccc(N3CCC(NC(=O)Nc4cccc(C(C)=O)c4)C3)n2)cc1 (stereo not given)
O=C(Nc1ccc(Cl)c(Cl)c1)C1CCC(=O)N1[C@@H](Cc1ccccc1)C(=O)NCCc1ccc(Cl)cc1 (stereo not given in full)
CC(C)(C)OC(=O)/C=C(\C(=O)OCc1ccc([N+](=O)[O-])cc1)c1csc(NC(c2ccccc2)(c2ccccc2)c2ccccc2)n1
COC(=O)c1sc(-c2ccc(Cl)cc2)cc1N(CCCN1CCC(N2CCCCC2)CC1)S(=O)(=O)c1ccc(C)cc1
CN1C(=C2SC(=Nc3ccc4ncccc4c3)N(Cc3ccccc3)C2=O)Sc2ccc(Cl)cc21
N#Cc1cccc(NC(=O)NC2CCN(CCCCCNC(=O)[C@@H]3C[C@H]3c3ccc(Cl)c(Cl)c3)CC2)c1
CC(C)(C)COc1ccc2c(N)n[nH]c2c1
COc1cc(NC2CCCC(NCc3cn(S(=O)(=O)c4ccccc4)c4ccccc34)C2)nc2ccccc12 (stereo not given)
CN(C)CCNC(=O)c1cc2c(-c3ccc(Cl)cc3)nn(C)c2s1
O=[N+]([O-])c1ccc(Oc2ccccc2CNCC2CCN(CC3CCCCC3)CC2)cc1
COc1cc2nc(NCCc3ccccc3)nc(N(C)Cc3ccccc3)c2cc1OC
COc1ccc2nc(C)cc(NN=Cc3ccc(Cl)cc3)c2c1
CN(C)CCOc1ccc(NC(=O)Nc2ccnc3c(Br)cccc23)cc1Cl
COc1cc(-c2nc(-c3ccccc3)c(-c3ccc(C(=O)c4ccc(F)cc4)cc3)[nH]2)cc(OC)c1O
O=C(/C=C/c1ccc(Cl)c(Cl)c1)NCCCCCN1CCC(c2[nH]nc(-c3ccccc3)c2Br)CC1
c1ccc(CN2CCN(c3cc(-c4cncc(-c5ccccc5)c4)nc(-c4ccccc4)n3)CC2)cc1
Cc1ccc(-n2cc(CNCCc3ncc(C)[nH]3)c(-c3ccc(F)cc3)n2)cc1
Cc1cc(C(=O)Nc2ccc(C)c(-c3nc(N(C(=O)c4ccc(F)c(C)c4)C4CCNCC4)nc4c3ccc(=O)n4-c3c(F)cccc3F)c2)ccc1F
CCC(O)(C#Cc1c(C)nc(N)nc1N)CC
COc1ccc(CC(=O)NC2CCN(c3ccnc4cc(Cl)ccc34)C2)cc1 (stereo not given)
O=C(Nc1ccc(Cl)cc1)N[C@H]1CCN(Cc2ccc(OCCCN3CCCCC3)cc2)C1
O=C(C=Cc1ccc(-c2nc3ccccc3[nH]2)cc1)NC1CCN(Cc2ccccc2)CC1
Nc1c2c(nc3ccc(C(=O)Nc4ccccc4)cc13)CCCC2
